Records with an inconclusive call do not appear. Activity calls are given as the source filed them. Unless noted, calls follow the shape of the full dose curve.
What was measured:
[1] = qHTS assay to identify small molecule agonists of the vitamin D receptor (VDR) signaling pathway - cell viability counter screen (AID 743224; active = well fitted curve in the direction sought with a large enough effect in the repeat runs; an effect the other way counts as inactive or inconclusive; also: nearly all actives have a fitted effect of over 50% in size); settings: VDR-bla HEK293T viability, CellTiter-Glo luminescence, 16 h; series mostly up to 62.6 µM
Method in brief: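 In parallel with the bla FRET readout, cytotoxicity toward VDR-bla cells after 16 h compound exposure was assessed by CellTiter-Glo, with luminescence recorded after a 30 min room-temperature incubation.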

[2] = qHTS assay to identify small molecule antagonists of the vitamin D receptor (VDR) signaling pathway - cell viability counter screen (AID 743225; active = well fitted curve in the direction sought with a large enough effect in the repeat runs; an effect the other way counts as inactive or inconclusive; also: nearly all actives have a fitted effect of over 50% in size); settings: VDR-bla HEK293T viability, CellTiter-Glo luminescence, 16 h; series mostly up to 61 µM
Method in brief: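 Cytotoxicity counter screen read by CellTiter-Glo luminescence (30 min, room temperature) in the same wells as the VDR-bla antagonist readout. HEK 293T VDR-UAS-bla cells had 16 h at 37C with compound and 3 nM (final) 1-alpha,25-dihydroxyvitamin D3, then 2 h with FRET substrate.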

[3] = qHTS assay to identify small molecule agonists of the NFkB signaling pathway (AID 1159509; active = well fitted curve in the direction sought with a large enough effect in the signal ratio in the repeat runs, not every such curve was filed as active; the % refers to the signal ratio); settings: NFkB-bla ME-180 cells, beta-lactamase FRET ratio, 5 h; series mostly up to 61 µM
Method in brief: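 Beta-lactamase reporter assay run in quantitative high-throughput format on an NF-kB-responsive ME-180 line, with 5 hr compound treatment and a FRET-based blue/green fluorescence readout.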

[4] = qHTS assay to identify small molecule agonists of the NFkB signaling pathway - cell viability counter screen (AID 1159515); settings: NFkB-bla ME-180 viability, CellTiter-Glo luminescence, 5 h; series mostly up to 61 µM; also: nearly all actives have a fitted effect of over 55% in size
Method in brief: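 Plate 2,000 NFkB-bla ME-180 cells/well; incubate overnight. Add compounds, 5 hr at 37 C. Add FRET substrate, 1.5 hr RT. Add CellTiter-Glo, 30 min RT; read luminescence.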

[5] = qHTS assay to identify small molecule agonists of the endoplasmic reticulum stress response signaling pathway (AID 1159516; active = well fitted activation curve with a large enough effect in the signal ratio in the repeat runs, not every such curve was filed as active; the % refers to the signal ratio); settings: ESRE-bla HeLa, ER stress beta-lactamase reporter, 5 h; series mostly up to 61 µM
Method in brief: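 Beta-lactamase expression from the ER stress response element in HeLa reporter cells is quantified with the LiveBLAzer B/G FRET substrate, read at 405 nm excitation after 2 hr at room temperature, following 5 hr compound treatment at 37 C.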

[6] = qHTS assay to identify small molecule antagonists of the retinoid-related orphan receptor gamma (ROR-gamma) signaling pathway - cell viability counter screen (AID 1159520; active = well fitted curve in the direction sought with a large enough effect in the repeat runs; an effect the other way counts as inactive or inconclusive; also: nearly all actives have a fitted effect of over 50% in size); settings: Tet-on RORgamma CHO cells viability, ATP luminescence, 16 h; series mostly up to 92.4 µM
Method in brief: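 Cytotoxicity was read from cellular ATP (CellTiter-Glo luminescence) after 16 hr at 37 C with 1 uM doxycycline induction. The inducer was added 2 hr after compound transfer to Tet-on ROR gamma CHO cells.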

[7] = qHTS assay to identify small molecule agonists of the AP-1 signaling pathway - cell viability counter screen (AID 1159525); settings: ME-180 AP-1-bla cells viability, ATP luminescence, 5 h; series mostly up to 76.8 µM; also: nearly all actives have a fitted effect of over 55% in size
Method in brief: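 Intracellular ATP by Cell Titer Glo luminescence (30 min, RT) in the same ME-180 AP-1-bla wells after the 5 h compound exposure at 37 °C. Normalised to tetra n-octyl ammonium bromide and DMSO controls.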

[8] = qHTS assay to identify small molecule agonists of the AP-1 signaling pathway (AID 1159526); settings: ME-180 (cervical carcinoma) AP-1-bla reporter, beta-lactamase FRET ratio, 5 h; series mostly up to 76.8 µM
[9] = target: Nuclear receptor ROR-gamma (Homo sapiens) (UniProt P51449); assay: qHTS assay to identify small molecule antagonists of the retinoid-related orphan receptor gamma (ROR-gamma) signaling pathway (AID 1159521; active = well fitted curve in the direction sought with a large enough effect in the repeat runs; an effect the other way counts as inactive or inconclusive; also: top concentration of the series differs between compounds; nearly all actives have a fitted effect of over 50% in size); settings: Tet-on RORgamma CHO cells, RORE-luciferase, 16 h; series mostly up to 92.4 µM
Method in brief: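 Antagonist read-out: drop in luminescence (ONE-Glo) from an RORE-LUC reporter in CHO cells with doxycycline-inducible ROR-gamma; 2 hr compound pretreatment, 1 uM doxycycline, 16 hr incubation at 37 C.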

Measured: Potency

CN(C)CCC(c1ccccc1)c1ccccn1 (stereo not drawn)
not listed: [9]
inactive: all other assays above

c1ccc2scnc2c1
not listed: [1]
inactive: all other assays above

CCCCCCCCCCCCc1ccccc1
not listed: [1] | [9]
inactive: all other assays above

CCCCC(CC)COC(=O)CCCCC(=O)OCC(CC)CCCC (stereo not drawn)
not listed: [9]
inactive: all other assays above

OCC(CO)(CBr)CBr
inactive: all assays above

CC(O)COCC(C)O (stereo not drawn)
not listed: [9]
inactive: all other assays above

Reference: PubChem BioAssay (Tox21)
